Hits are enriched below; roughly 3.1% of the tested compounds scored in any of these assays.
TrxR1 inh – qHTS Assay for Inhibitors of Mammalian Selenoprotein Thioredoxin Reductase 1 (TrxR1): qHTS; AID 588453, 2011; Thioredoxin reductase 1, cytoplasmic (Rattus norvegicus), O89049; Potency, µM (highest dose often 114 µM), usual class: inhibitors; 1% of 390,000 active; recombinant rTrxR1, NADPH fluorescence consumption, selenite substrate; note: nearly all actives have a fitted effect of over 65% in size
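Rat TrxR1 (90 nM in the dispensed reagent) was pre-reduced with 400 uM NADPH for 5 min at room temperature, then incubated with compound for 15 min. After 400 uM selenite was added, NADPH fluorescence (Ex 340/Em 450 nm) was followed for 8 min.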
A549 tox – Nrf2 qHTS screen for inhibitors: counterscreen for cytotoxicity; A549 ARE-Fluc cells, CellTiter-Fluor viability, 18-24 h; Potency, µM (top dose mostly 46 µM), usual class: inhibitors; 0.16% of 390,000 active
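A549 ARE-Fluc cells in 5% FBS OPTI-MEM, 5000 cells/well, rested 2 h then exposed to compounds in concentration-response for 18-24 h at 37 °C. Viability by CellTiter-Fluor fluorescence (Ex 405/Em 525) after 30 min; luciferase luminescence (BugLite, 15 min, RT) read afterwards.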
Nrf2 block – Nrf2 qHTS screen for inhibitors; AID 504444, 2011; Potency, µM (doses to about 46 µM), actives largely listed as inhibitors; A549 ARE-Fluc reporter, luciferase luminescence, 18-24 h; 2.1% of 360,000 active; note: nearly all actives have a fitted effect of over 60% in size
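Reporter: ARE-Fluc in A549. Exposure: 18-24 h, 37 °C, 5% CO2, 5% FBS OPTI-MEM. Readouts: fluorescent cytotoxicity (CellTiter-Fluor), then luminescent Nrf2 signal after BugLite.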
TrxR1 substrate – qHTS Assay for Substrates of Mammalian Selenoprotein Thioredoxin Reductase 1 (TrxR1): qHTS; 0.01% of 390,000 active; Thioredoxin reductase 1, cytoplasmic (Rattus norvegicus), O89049; AID 588456, 2011; Potency, µM (highest dose often 114 µM); purified TrxR1 substrate turnover, NADPH consumption readout; note: nearly all actives have a fitted effect of over 50% in size
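Rat TrxR1, dispensed at 90 nM, was prereduced with 400 uM NADPH (final) for 5 min at ~22 deg C, then incubated with compound 15 min before 400 uM selenite. A first-read NADPH fluorescence drop versus no-compound background flagged substrates.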
Mito fusion yeast – qHTS Assay for Small Molecule Inhibitors of Mitochondrial Division or Activators of Mitochondrial Fusion; S. cerevisiae fusion-defective mutant growth rescue, CellTiterGlo 48 h; Potency, µM (highest dose often 46.1 µM), hits mostly activators; 0.23% of 320,000 active; note: nearly all actives have a fitted effect of over 45% in size
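Read-out: ATP-based luminescence (CellTiterGlo, 10 min ambient) reporting growth of fusion-defective ts yeast after 48 hours at 37C on glycerol/ethanol YPEG medium in the presence of compound.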
mIDH1 inhibitor – qHTS for Inhibitors of mutant isocitrate dehydrogenase 1 (IDH1): qHTS. 0.093% of 390,000 active. Isocitrate dehydrogenase [NADP] cytoplasmic (Homo sapiens), O75874. Potency, µM (doses to about 76.6 µM), actives largely listed as inhibitors. IDH1-R132H enzyme, NADPH consumption, diaphorase/resazurin fluorescence; note: nearly all actives have a fitted effect of over 65% in size
Target sequence (O75874 whole entry R132H, stated change not applied): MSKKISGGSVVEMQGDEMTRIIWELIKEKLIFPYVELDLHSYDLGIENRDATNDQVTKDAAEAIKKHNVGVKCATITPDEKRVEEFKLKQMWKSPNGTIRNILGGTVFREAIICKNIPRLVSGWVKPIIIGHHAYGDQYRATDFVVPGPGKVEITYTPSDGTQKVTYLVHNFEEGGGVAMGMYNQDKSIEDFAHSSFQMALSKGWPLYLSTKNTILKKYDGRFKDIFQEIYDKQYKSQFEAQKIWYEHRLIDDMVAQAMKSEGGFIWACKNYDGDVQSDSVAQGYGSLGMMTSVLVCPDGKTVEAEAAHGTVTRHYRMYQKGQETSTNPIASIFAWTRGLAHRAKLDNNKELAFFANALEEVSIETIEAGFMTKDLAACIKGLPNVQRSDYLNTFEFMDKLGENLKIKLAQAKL
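IDH1-R132H (0.5 ug/mL dispensed) in pH 7.5 Tris buffer was preincubated 30 min with compound, then given a substrate mix of 0.016 mM NADPH and 2 mM alpha-KG for 80 min at room temperature; remaining NADPH was read by diaphorase/resazurin fluorescence.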
Of the large screens only hits and unclear results are named; the others gave an inactive call. Calls come from the whole dose curve; as a rule, active = well fitted curve in the direction sought with a large enough effect; inconclusive = small, poorly fitted or top-dose-only effect, or another doubt; inactive = no such curve, though single readings can be large; an effect the other way counts as inactive or inconclusive.

CCOc1ccc(S(=O)(=O)NC(C)(C)C)cc1-c1nc2c(C(C)(C)C)nn(C)c2c(=O)[nH]1	A549 tox inconclusive, Nrf2 block 20.6µM
O=C(NCc1ccc(Cl)cc1)N1CCN(Cc2ccccc2)CC1	Nrf2 block 23.1µM
CCOC(=O)c1c(C)nc2sc3c(=O)n(-c4ccc(C(C)=O)cc4)cnc3c2c1-c1ccc(Cl)cc1	Nrf2 block 23.1µM
COc1ccc(-c2n[nH]c3c2C(c2ccc(O)cc2)N(c2ccc(Br)cc2)C3=O)cc1 (stereo unspecified)	Nrf2 block inconclusive (no result: Mito fusion yeast)
O=C1ON=C(c2ccccc2)/C1=C/c1ccc(-c2ccccc2[N+](=O)[O-])o1	TrxR1 inh inconclusive, A549 tox inconclusive, Nrf2 block inconclusive, mIDH1 inhibitor inconclusive
COc1cc2c(C#N)c(N3CCN(C)CC3)nc(N)c2c(N)n1	none (no result: TrxR1 inh, A549 tox, Nrf2 block, TrxR1 substrate, mIDH1 inhibitor)
CC(C)OCCCN(Cc1ccco1)C(=O)c1cc2c(s1)-c1ccccc1OC2	Nrf2 block 16µM (no result: Mito fusion yeast)
Cc1cccc(Nc2ncnc(N)c2[N+](=O)[O-])n1	none

Bioassay records from PubChem.
